Ba/F3 V617F tox: reduce viability of Ba/F3 cells dependent on JAK2V617F; inhibition, % at 5.6 µM; AID 1446; actives 1.1% (n = 220,000); Ba/F3 EpoR-JAK2V617F viability, ATP luminescence;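 active = inhibition above the campaign mean plus 3 SD over all tested compounds, cut at about 24% in these data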;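 also: cytokine-independent growth of Ba/F3 cells driven by EpoR plus mutant JAK2; 0% = DMSO-treated cells and 100% = JAK inhibitor I control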
APP 5UTR inh: APP translation inhibition; inhibition, % at 2 µM; actives 0.82% (n = 190,000); SH-SY5Y APP 5'UTR-luciferase reporter, luminescence;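 active = inhibition above a set limit, derived from the sample mean plus 3 SD, cut at about 45% in these data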
aSyn UTR inh: MLPCN primary screen, SNCA 5' untranslated region. alpha-synuclein 5'UTR reporter, inhibitor activity. inhibition, % (tested at 7.5 µM). actives 0.82% (n = 300,000); in the data active = inhibition above about 60%;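 also: H4 neuroglioblastoma cells stably carrying SNCA 5'UTR luciferase fusion; 0% = DMSO wells and 100% = positive control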
IEC-6 cytotox: kills IEC-6 intestinal cells in KLF5 counter-screen; actives 0.78% (n = 290,000); IEC-6 cytotoxicity, luminescence viability; inhibition, % at 5 µM; in the data active = inhibition above about 22%;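 also: 0% = plate median of test compound wells and 100% = cytotoxic reference compound wells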
KLF5 inh: suppresses KLF5 promoter-driven expression | actives 0.23% (n = 290,000) | DLD-1 KLF5 promoter-luciferase reporter, luminescence | inhibition, % at 5 µM;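 active = inhibition above a per-plate limit of that plate's mean compound inhibition plus 3 SD, cut at about 60% in these data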;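 also: 0% = DMSO wells and 100% = LY294002 at 200 µM; higher means less KLF5 promoter-driven luciferase light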
BaF3 tox: counter-screen for JAK2V617F inhibitors: parental Ba/F3 viability inhibitors | inhibition, % at 5.6 µM | actives 1.1% (n = 220,000) | AID 1486 | CellTiter-Glo ATP luminescence;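 active = inhibition above a per-campaign cutoff, the mean inhibition of all tested compounds plus 3 SD, cut at about 27% in these data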;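 also: 0% = DMSO wells and 100% = JAK Inhibitor I control wells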
* marks the source's active call; other numbers are inactive results; ? = inconclusive; · = not tested or not shown. Sampled rows, rich in hits. Any-hit rate of the full collection: about 2.2%.

SMILES	Ba/F3 V617F tox	APP 5UTR inh	aSyn UTR inh	IEC-6 cytotox	KLF5 inh	BaF3 tox
c1ccc(-c2ccc(C3=Nn4c(nnc4-c4cccs4)SC3)cc2)cc1	-1	·	28	8	10	2
O=C(NCc1ccc(Cl)cc1)c1cccnc1	6	11	0	3	-31	5
Cc1ccccc1-n1ncc2c1CC(C)(C)CC2NC(=O)CCN1CCCCC1=O (stereo not given)	·	·	-5	-6	-22	·
CCOc1cc(C(=S)N2CCN(C)CC2)ccc1OCC(=O)N1CCCC1	·	·	14	5	-7	·
N#Cc1c(-c2ccccc2)nc(-c2ccncc2)[nH]c1=O	-1	69*	-11	0	-16	7
CN1CCN(C2Cc3ccc(F)cc3Sc3cc(F)c(Cl)cc32)CC1 (stereo not given)	·	·	102*	·	·	·
Cc1ccc2cc(CN(CC3CCCO3)C(=S)Nc3ccccc3)c(=O)[nH]c2c1C (stereo not given)	1	53*	72*	8	-16	8
O=C(CCN1CCCCC1=O)NC1CCCc2c1cnn2-c1ccccc1F (stereo not given)	·	·	11	1	-20	·
Cc1cccc2nc(CSc3nnc(N)s3)cn12	6	-3	-33	1	-21	8
Cc1ccc(-c2cc(=O)c3cc(C)ccc3[nH]2)cc1	2	-115	-36	8	-51	7
O=C(CCC1CCCCC1)Nc1ccccc1O	19	-61	-163	3	-59	11
CC1Cc2ccccc2N1c1ncnc(N)c1[N+](=O)[O-] (stereo not given)	-4	48*	69*	-1	30	-7
CN(C)c1ccc(C(=O)c2ccccc2C(=O)O)cc1[N+](=O)[O-]	3	-2	-77	-4	-20	5
COCCNc1ccc([N+](=O)[O-])cc1C(=O)Nc1cccc(C)n1	1	6	2	7	-19	1
COc1ccc(CNc2nc3ccccc3n2CCN2CCCCC2)cc1	0	-29	-22	8	-26	-1
COc1ccc(F)cc1CSc1nnnn1-c1ccc(O)cc1	·	·	11	-1	9	·
Clc1ccc(-c2cn3nc4c(nc3n2)CCCC4)cc1	-2	-191	88*	3	-24	2
CCOc1ccccc1C1CC(=O)NC2=C1C(=O)CCC2 (stereo not given)	-1	-4	-46	8	23	5
COc1ccc(CNC(C)C2COc3ccccc3O2)c(OC)c1 (stereo not given)	1	8	14	3	-7	96*
COc1ccc(NC(=O)CSc2nc3ccccc3n2-c2ccccc2)c([N+](=O)[O-])c1	2	10	24	1	-11	5
CCOc1ccc(OCc2cccc(C(=O)O)c2)cc1	·	·	84*	·	·	·
COc1ccc(NC(=O)CSc2nc3ccccc3c3nc4ccccc4n23)cc1	-1	81*	·	-3	8	5
Cc1cc(C(=O)NN=C2CCCCC2)c2ccccc2n1	0	80*	·	3	2	0
O=[N+]([O-])c1cc(Cl)ccc1Sc1cccc2cccnc12	-1	-19	23	-2	-28	3
CCOC(=O)N1CCN(S(=O)(=O)c2ccc(C(=O)NNc3nc4c(C)cccc4s3)cc2)CC1	-5	-28	50	-5	2	1
SMILES	Ba/F3 V617F tox	APP 5UTR inh	aSyn UTR inh	IEC-6 cytotox	KLF5 inh	BaF3 tox
COC(Cn1c2c(c3cc(C)ccc31)CCCC2NCc1ccccc1)OC (stereo not given)	2	·	-11	-5	-34	-5
O=C(C[n+]1cc(-c2ccc(F)cc2)n2c1CCC2)c1cccs1	11	·	-144	-5	-54	29*
O=C(Nc1ccc(S(=O)(=O)N2CCOCC2)cc1)c1ccc(CN2CCc3ccccc3C2)cc1	63*	0	-15	16	5	51*
COC(=O)C(C)NS(=O)(=O)c1ccc(NC(C)=O)cc1 (stereo not given)	5	-21	10	26*	1	5
C/C(=N\NC(=O)c1cc2ccccc2cc1O)c1cc2ccccc2o1	-2	·	-35	-8	-30	-2
O=C(Nc1ncc(Cc2ccc(SC(F)F)cc2)s1)c1ccc(OC(F)F)cc1	-4	94*	-129	5	0	3
C/C(=N\NC(=O)C(C)Oc1ccc([N+](=O)[O-])cc1)c1ccccn1 (stereo not given)	2	63*	72*	12	21	-1
COc1ccc(N2C(=O)CC(Sc3nnc(-c4ccccc4)o3)C2=O)cc1 (stereo not given)	0	46*	-3	-3	-19	6
O=C(Nc1cnn(Cc2ccc(F)cc2)c1)c1noc2c1CCCC2	55*	-59	-105	19	16	58*
Cc1cc(C(F)(F)F)nc(SCC(=O)NC2CCCCC2)n1	·	·	16	-3	-32	·
COc1ccccc1CNC(=O)c1ccc(NC2=NC3CS(=O)(=O)CC3S2)cc1 (stereo not given)	·	·	9	6	-27	·
O=C(Cn1c(-c2ccccc2)c[n+]2ccsc12)c1ccc([N+](=O)[O-])cc1	5	-33	-50	2	-44	15
Cc1ccc([N+](=O)[O-])cc1NC(=O)Nc1cccc(F)c1	40*	·	26	11	-36	37*
CN1CCN(c2ccc(C(CC(N)=O)NC(=O)Cc3cccc4ccccc34)cc2[N+](=O)[O-])CC1 (stereo not given)	·	·	7	2	-9	·
Oc1[nH]c(N=C2N=c3ccccc3=N2)c2ccccc12	21	·	-60	77*	-81	6
COc1ccc(S(=O)(=O)Nc2ccccn2)cc1	·	·	3	-5	-58	·
COc1ccc(NS(=O)(=O)c2cc(NC(=O)c3cnc(C)cn3)ccc2N2CCCC2)cc1	4	-24	-16	4	-22	7
COC(=O)c1cn(NC(=O)C2CCC(C)CC2)c(=O)c2ccccc12 (stereo not given)	4	-15	17	6	24	3
CCN(Cc1ccccc1)S(=O)(=O)c1ccc(S(=O)(=O)N(Cc2ccccn2)Cc2ccco2)cc1	-4	8	15	0	-13	1
Nc1ccccc1C#Cc1ccccc1	14	-119	-162	0	-109	35*
COc1ccc(-n2c(SCC(=O)Nc3ccc(C(=O)O)cc3)nnc2-c2ccccc2)cc1OC	·	·	12	2	-22	·
N#Cc1ccc(NC(=O)Nc2ccc(Oc3ccc(NC(=O)Nc4ccc(C#N)cc4)cc3)cc2)cc1	0	·	74*	4	-8	-3
O=C(NN1CC(C(=O)OCc2ccccc2F)CC1=O)c1ccccc1 (stereo not given)	·	·	12	-3	-9	·
Cc1cs/c(=N/C(=S)Nc2ccccc2)n1C	0	-133	-115	0	-103	5
COc1ccc(Cl)cc1NC(=O)CN(C)C(=O)CN1C(=O)NC2(CCCC2)C1=O	·	·	-17	·	·	·
SMILES	Ba/F3 V617F tox	APP 5UTR inh	aSyn UTR inh	IEC-6 cytotox	KLF5 inh	BaF3 tox
CN(C)CCCN(C(=O)c1ccc([N+](=O)[O-])o1)c1nc2cc3c(cc2s1)OCO3	·	·	-9	14	-23	·
N=c1c2c(n(Cc3cccc(Cl)c3)c3c1CCC3)CCCC2	72*	0	?	6	28	61*
CCOC(=O)c1ccc(N(CC(=O)NC2CCCCC2)C(=O)CNC(=O)c2ccco2)cc1	·	·	8	2	-18	·
COC(=O)c1cc(COc2ccc3ccc(=O)oc3c2)c(C)o1	1	-13	-1	-2	-19	94*
CCOc1ccccc1C1C2=C(COC2=O)Nc2cc3c(cc21)OCO3 (stereo not given)	83*	96*	117*	91*	63*	74*
O=C(COC(=O)c1cc(-c2ccccc2Cl)nc2ccccc12)Nc1ncc(C(F)(F)F)cc1Cl	-4	49*	40	-2	16	0
Cn1cnnc1SCC(=O)NCc1ccccc1	1	14	-23	-5	-4	1

Bioassay records from PubChem BioAssay.
